This passage reports Potency results from PubChem BioAssay (NCATS).

The structures appear in SMILES notation. Results filed as inconclusive are left out. Unmarked numbers belong to inactive results. Active and inactive are the calls of the source. Calls come from the whole dose curve; as a rule, active = well fitted curve in the direction sought with a large enough effect; inconclusive = small, poorly fitted or top-dose-only effect, or another doubt; inactive = no such curve, though single readings can be large; an effect the other way counts as inactive or inconclusive.

The nature of assay [1]: qHTS of pediatric cancer cell lines to identify multiple opportunities for drug repurposing: Primary screen for BT-12 cells (AID 1347101). Note: nearly all actives have a fitted effect of over 25% in size. Note: potency is the fitted concentration of half-maximal effect. The gist of the method:
(§1)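 Cells (500-1,000/well) rested 5 h, then received compounds for 48 h; metabolically active cells were measured by CellTiter-Glo luminescence. Final concentrations spanned up to 46 µM (MIPE, 11-point) or 0.59 nM-46 µM (NPC, 8-point) in primary screens, 11-point in follow-ups.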

Assay [2] is described as follows: qHTS of pediatric cancer cell lines to identify multiple opportunities for drug repurposing: Primary screen for RD cells (AID 1347104). Note: nearly all actives have a fitted effect of over 55% in size. Note: potency is the fitted concentration of half-maximal effect. In a few lines:
(§2)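 Quantitative HTS format: each compound titrated (MIPE 11 points from 0.78 nM, NPC 8 points from 0.59 nM) onto cells plated 5 hours earlier. After 48 h at 37 degrees C, CellTiter-Glo luminescence was recorded.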
In general terms: Quantitative high-throughput screening tests each substance at several concentrations.

The nature of assay [3]: qHTS of pediatric cancer cell lines to identify multiple opportunities for drug repurposing: Primary screen for MG 63 (6-TG R) cells (AID 1347105). Note: nearly all actives have a fitted effect of over 50% in size. Note: potency is the fitted concentration of half-maximal effect. In a few lines: as §2
Assay [4] can be described thus: qHTS of pediatric cancer cell lines to identify multiple opportunities for drug repurposing: Primary screen for control Hh wild type fibroblast cells (AID 1347106). Note: nearly all actives have a fitted effect of over 55% in size. Note: potency is the fitted concentration of half-maximal effect. The gist of the method: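 Viability after 48 h compound treatment at 37C, 500-1,000 cells/well, read as ATP luminescence with CellTiter-Glo. Primary screens used 11-point (MIPE, 0.78 nM-46 µM) or 8-point (NPC, 0.59 nM-46 µM) final concentrations; follow-up screens used 11-point dilutions.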

Assay [5] in a line: qHTS of pediatric cancer cell lines to identify multiple opportunities for drug repurposing: Confirmatory screen for NB1643 cells (AID 1347109). Note: nearly all actives have a fitted effect of over 45% in size. Note: potency is the fitted concentration of half-maximal effect. The gist of the method:
as §1

Assay [6] can be described thus: qHTS of pediatric cancer cell lines to identify multiple opportunities for drug repurposing: Confirmatory screen for A673 cells (AID 1347110).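 Note: potency is the fitted concentration of half-maximal effect; cells exposed to compound for 48 h before the viability read; nearly all actives have a fitted effect of over 65% in size.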 The settings on record: A673 Ewing sarcoma cell viability. The gist of the method: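 A673 cells at 500-1,000 cells/well were dosed 5 h after plating, in dilution series up to 46 uM final; primary runs used 8 or 11 points and confirmatory runs used 11 points. Viability was read by CellTiter-Glo luminescence after 48 h, against DMSO and 2.3 uM bortezomib controls.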

A short description of assay [7]: qHTS of pediatric cancer cell lines to identify multiple opportunities for drug repurposing: Confirmatory screen for SK-N-MC cells (AID 1347111).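 Note: potency is the fitted concentration of half-maximal effect; cells exposed to compound for 48 h before the readout; nearly all actives have a fitted effect of over 70% in size.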 To be noted: SK-N-MC cell viability. The gist of the method: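 Seed 500-1,000 cells/well; rest 5 h at 37 degrees C. Pin-transfer compounds, 11-point titration. Incubate 48 h. Add CellTiter-Glo, 15 min RT, read luminescence.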

The nature of assay [8]: qHTS of pediatric cancer cell lines to identify multiple opportunities for drug repurposing: Confirmatory screen for LAN-5 cells (AID 1347113). Note: nearly all actives have a fitted effect of over 65% in size. Note: potency is the fitted concentration of half-maximal effect. In a few lines: as §1
A short description of assay [9]: qHTS of pediatric cancer cell lines to identify multiple opportunities for drug repurposing: Confirmatory screen for NB-EBc1 cells (AID 1347115).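 Note: cells exposed to compound for 48 h before the viability read; nearly all actives have a fitted effect of over 45% in size.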 Note: potency is the fitted concentration of half-maximal effect. The gist of the method:
as §1

Assay [10] is described as follows: qHTS of pediatric cancer cell lines to identify multiple opportunities for drug repurposing: Confirmatory screen for SJ-GBM2 cells (AID 1347116). Note: nearly all actives have a fitted effect of over 60% in size. Note: potency is the fitted concentration of half-maximal effect. In a few lines: (§3)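 Viability measured as metabolically active cells via CellTiter-Glo luminescence following 48 hours of compound exposure, 11-point dilutions in confirmatory testing. 500-1,000 cells/well plated 5 hours before dosing; controls were DMSO and 2.3 µM bortezomib.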

Assay [11] is described as follows: qHTS of pediatric cancer cell lines to identify multiple opportunities for drug repurposing: Confirmatory screen for BT-37 cells (AID 1347117). Note: potency is the fitted concentration of half-maximal effect; nearly all actives have a fitted effect of over 55% in size. The settings on record: BT-37 pediatric cancer cells, viability. In a few lines:
as §1

Assay [12] can be described thus: qHTS of pediatric cancer cell lines to identify multiple opportunities for drug repurposing: Confirmatory screen for TC32 cells (AID 1347118).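 Note: potency is the fitted concentration of half-maximal effect; cells exposed to compound for 48 h before the read; nearly all actives have a fitted effect of over 65% in size.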 To be noted: TC32 Ewing sarcoma cells viability qHTS. In a few lines:
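Luminescent CellTiter-Glo read-out of metabolically active TC32 cells after 48 h compound exposure. Primary: MIPE 11-point, 0.78 nM–46 µM; NPC 8-point, 0.59 nM–46 µM. Confirmatory: 11-point dilutions.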

Assay [13] can be described thus: qHTS of pediatric cancer cell lines to identify multiple opportunities for drug repurposing: Confirmatory screen for MG 63 (6-TG R) cells (AID 1347119). Note: nearly all actives have a fitted effect of over 55% in size. Note: potency is the fitted concentration of half-maximal effect. The gist of the method:
as §1

The nature of assay [14]: qHTS of pediatric cancer cell lines to identify multiple opportunities for drug repurposing: Primary screen for Rh18 cells (AID 1347102). Note: nearly all actives have a fitted effect of over 65% in size. In a few lines:
as §1

A short description of assay [15]: qHTS of pediatric cancer cell lines to identify multiple opportunities for drug repurposing: Primary screen for Rh30 cells (AID 1347107). Note: series mostly up to about 46 µM; nearly all actives have a fitted effect of over 75% in size. In a few lines: as §1
The nature of assay [16]: qHTS of pediatric cancer cell lines to identify multiple opportunities for drug repurposing: Primary screen for Rh41 cells (AID 1347108). Note: nearly all actives have a fitted effect of over 70% in size. Note: potency is the fitted concentration of half-maximal effect. The gist of the method: as §2
Assay [17] in a line: qHTS of pediatric cancer cell lines to identify multiple opportunities for drug repurposing: Confirmatory screen for BT-12 cells (AID 1347112). Note: nearly all actives have a fitted effect of over 55% in size. Note: potency is the fitted concentration of half-maximal effect. The gist of the method:
as §1

The nature of assay [18]: qHTS of pediatric cancer cell lines to identify multiple opportunities for drug repurposing: Confirmatory screen for DAOY cells (AID 1347114). Note: nearly all actives have a fitted effect of over 65% in size. Note: potency is the fitted concentration of half-maximal effect. The gist of the method: as §3
The nature of assay [19]: qHTS of pediatric cancer cell lines to identify multiple opportunities for drug repurposing: Confirmatory screen for control Hh wild type fibroblast cells (AID 1347121). Note: nearly all actives have a fitted effect of over 70% in size. In a few lines: as §1
Assay [20] can be described thus: qHTS of pediatric cancer cell lines to identify multiple opportunities for drug repurposing: Primary screen for OHS-50 cells (AID 1347103). Note: nearly all actives have a fitted effect of over 40% in size. Note: potency is the fitted concentration of half-maximal effect. In a few lines: as §1

On to `Oc1c(Br)cc(Br)c2cccnc12`, for which the Potency in assay [1] was 27.6 µM (active); in [2], 23.7 µM (active); in assay [3] it was 21100 nM (active); in [5], 26.1 µM (active); in assay [6], 11.7 µM (active); in [7], 1.17 µM (active). Moreover, the Potency in [8] was 18.5 µM (active); in assay [9] it was 26.1 µM (active); in assay [11], 18.5 µM (active); in assay [12], 1.65 µM (active); in [13], 16.5 µM (active). Moreover, the Potency entry in assay [4] and in assay [10] was “inactive” each time.

Take `CCCCCCOc1ccccc1C(N)=O`: the Potency entry in assay [14], in [2], in [3], in [4], in [15] and in assay [16] was “inactive” throughout.

In the case of `Nc1ccc(O)c([N+](=O)[O-])c1`, the Potency entry in [2], in [3], in assay [4], in [15] and in [16] was “inactive” throughout.

As for `O=c1cc(-c2ccccc2)oc2ccccc12`, the Potency result in assay [2], in [3], in assay [4] and in assay [16] was “inactive” throughout.

Take `Cc1nc2ccccc2n1Cc1ccc(Cl)cc1`: the Potency entry in [2], in assay [3], in assay [4] and in [15] was “inactive” throughout.

In the case of `Clc1ccccc1-c1nc(-c2ccncc2)no1`, the Potency entry in [14], in assay [2], in assay [3], in assay [4], in assay [15] and in assay [16] was “inactive” each time.

As to `CCCSc1ccc2nc(NC(=O)OC)[nH]c2c1`, the Potency is 2.76 µM (active) in [1]; 668 nM (active) in assay [3]; 2 µM (active) in assay [5]; 2 µM (active) in assay [6]; 1.58 µM (active) in assay [7]; 25.1 µM (active) in assay [17]. Also, the Potency in [8] was 8.91 µM (active); in assay [18], 1.26 µM (active); in assay [11], 3.98 µM (active); in assay [12], 0.355 µM (active); in assay [13] it was 1.26 µM (active). Also, the Potency result in assay [4], in assay [15] and in [19] was “inactive” each time.

Take `COC(=O)C1=C(C)NC(C)=C(C(=O)OCC(C)C)C1c1ccccc1[N+](=O)[O-]` (configuration not stated): the Potency in assay [20] was 24.6 µM (active). Also, the Potency result in [3], in [4] and in assay [15] was “inactive” throughout.

For `Cc1c(C(=O)O)c(O)cc2c1C(=O)c1c(O)c([C@@H]3O[C@H](CO)[C@@H](O)[C@H](O)[C@H]3O)c(O)c(O)c1C2=O`, the Potency entry in assay [2] and in assay [15] was “inactive” throughout.

Turning to `Cc1c(Nc2ncccc2C(=O)O)cccc1C(F)(F)F`, the Potency entry in [1], in assay [2], in assay [4], in assay [15] and in assay [16] was “inactive” each time.

With `c1ccc2sc(SSc3nc4ccccc4s3)nc2c1`, the Potency result in assay [1], in assay [2], in assay [3], in assay [15] and in assay [16] was “inactive” each time.

As for `CC(C)OC(=O)c1cc(C(=O)OC(C)C)cc([N+](=O)[O-])c1`, the Potency entry in [14], in [2], in assay [3], in assay [4], in assay [15] and in assay [16] was “inactive” in each case.

As for `c1ccc(CCNc2nc(-c3ccccc3)cs2)cc1`, the Potency entry in assay [3], in assay [4], in [15] and in assay [16] was “inactive” throughout.

As to `C#C[C@]1(O)CC[C@H]2[C@@H]3CCc4cc(O)ccc4[C@H]3CC[C@@]21C`, the Potency entry in [3], in [4] and in assay [15] was “inactive” throughout.

As for `COc1cccc2c1C(=O)c1c(O)c3c(c(O)c1C2=O)C[C@@](O)(C(=O)CO)C[C@@H]3O[C@H]1C[C@H](N)[C@H](O[C@@H]2CCCCO2)[C@H](C)O1`, the Potency in assay [1] is 1.55 µM (active); in [2] it was 8.41 µM (active); in assay [3], 841 nM (active); in assay [16] it was 8.41 µM (active); in assay [6], 3.29 µM (active); in [7], 1.65 µM (active). The Potency in assay [17] is 13.1 µM (active); in [18], 11.7 µM (active); in assay [9], 3.29 µM (active); in assay [10] it was 14.7 µM (active); in assay [11], 1.17 µM (active); in assay [12], 0.465 µM (active).

`O=c1[nH]c2ccccc2n1CCCN1CCN(C(c2ccccc2)c2ccccc2)CC1`: the Potency entry in assay [3], in assay [4] and in assay [15] was “inactive” throughout.

Take `[O-][n+]1ccccc1SSc1cccc[n+]1[O-]`: the Potency in assay [1] is 0.12 µM (active); in assay [2] it was 0.0731 µM (active); in [3] it was 184 nM (active); in assay [4] it was 11.6 µM (active); in [5] it was 1.15 µM (active); in assay [6] it was 1.62 µM (active). Moreover, the Potency was 0.456 µM (active) in assay [7]; 3.23 µM (active) in assay [17]; 0.288 µM (active) in assay [8]; 2.57 µM (active) in assay [9]; 0.811 µM (active) in [11]; 1.29 µM (active) in assay [12]. Moreover, the Potency result in assay [13] and in assay [19] was “inactive” each time.

For the compound `S=c1[nH]c2ccccc2s1`, the Potency entry in assay [1], in [3], in [4], in assay [15] and in assay [16] was “inactive” each time.

With `Nc1ccc([N+](=O)[O-])cc1O`, the Potency result in assay [15], in [16], in assay [5], in assay [17], in assay [8] and in assay [18] was “inactive” throughout. For the same compound, the Potency result in [9], in [10], in assay [13] and in assay [19] was “inactive” throughout. In addition, the Potency in [6] is 2.14 µM (active); in [12], 7.59 µM (active).

For the compound `Nc1nc2ccc([N+](=O)[O-])cc2s1`, the Potency result in assay [2], in assay [3], in assay [4], in assay [15] and in assay [16] was “inactive” in each case.

Turning to `CCCC(=O)OC[C@@H](OC(=O)CCC)[C@@H](OC(=O)CCC)[C@H](Cn1c2nc(=O)[nH]c(=O)c-2nc2cc(C)c(C)cc21)OC(=O)CCC`, the Potency in assay [1] was 27.6 µM (active). In addition, the Potency result in assay [3], in assay [4] and in assay [15] was “inactive” throughout.

Take `Cc1cc(O)c2ccccc2c1O`: the Potency in [3] was 26600 nM (active). Moreover, the Potency result in assay [4] was “inactive”.

With `O=C1CN(/N=C/c2ccc([N+](=O)[O-])o2)C(=O)N1`, the Potency entry in assay [20], in assay [2], in [4] and in assay [15] was “inactive” in each case.

As to `CN(C)c1ccc(N=NS(=O)(=O)O)cc1`, the Potency result in assay [14], in assay [2], in [3], in [4], in assay [15] and in assay [16] was “inactive” each time.

For `COc1cc(NC(C)CCCN)c2ncccc2c1` (configuration not stated), the Potency in assay [20] is 24.6 µM (active). The Potency entry in [3], in [4] and in assay [15] was “inactive” each time.
